Among the data in PubChem BioAssay AID602393 (Broad Institute, 2012) are reporter increase values, retold here.

In all, about 350,000 compounds went through this assay and about 7,000 (2%) were called active. The sample as a whole holds a higher share of actives than the screen did. Values without a mark were called inactive. Cut-off read from the data, not from the text of the source: active = activation above about 40%; inconclusive = no clear call, values can overlap the other calls; inactive = below that.

This assay can be described thus: raisers of Bmi1 knock-in reporter signal – mouse ES cells, Bmi1 luciferase knock-in, single point, esBAF inhibitor project, primary screen (AID 602393).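 Note: 0% = median of the plate's neutral control wells and 100% = double that signal; a rise in the Bmi1 reporter signal indicates esBAF inhibition.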 The note with it: 24 h, at 12.5 µM, stronger effect = higher value, 100% = twice the neutral-well signal.
In the case of `CC(Oc1cccc(NC(=O)c2cccs2)c1)C(=O)c1ccccc1` (configuration not stated), the reporter increase is 5.41%.
Under `C[C@@H]1CN([C@@H](C)CO)C(=O)Cc2cc(NS(=O)(=O)c3ccc(Cl)cc3)ccc2O[C@H]1CN(C)CC1CCCCC1` stands 3.84%; under `O=C(CN1CCN(c2ccc(Cl)cc2)CC1)c1ccccc1`, -0.082%.
With `CCCNC(=O)N(C)C[C@H]1Oc2cc(-c3ccncc3)ccc2S(=O)(=O)N([C@H](C)CO)C[C@@H]1C`, the reporter increase was 6.74%.
In the case of `C[C@@H]1CCCCO[C@H](CN(C)S(C)(=O)=O)[C@@H](C)CN([C@@H](C)CO)C(=O)c2cc(NC(=O)CCC(F)(F)F)ccc2O1`, the reporter increase is -0.325%.
Under `O=C(O)CC1=C(Nc2ccccc2)C(=O)N(c2ccccc2)C1c1ccc(Cl)cc1` (configuration not stated) stands 49.1% (active); under `C[C@H]1CN([C@@H](C)CO)C(=O)c2cc(-c3ccccc3F)cnc2O[C@@H]1CN(C)C(=O)C1CCCCC1`, -0.372%; under `O=C(Nc1ccc(Cl)cc1)c1csc([C@@H]2O[C@H](CO)[C@H](O)[C@H](O)[C@H]2O)n1`, -3.58%.
The result for `COC(=O)c1sc(NC(=O)c2csc3c2CCCC3)nc1C` reads 52.4% (active).
For `O=C(Nc1cccc2ccccc12)c1[nH]c(-c2ccccc2)c2c1C(=O)N(C1CC1)C2=O`, the reporter increase was -8.26%.
On to `O=C(/C=C/c1ccco1)NC(=S)Nc1ccccc1Br`, for which the reporter increase is 12.7%.
The result for `CC(C)(C)c1ccc(C(=O)NNC(=O)Cc2ccccc2)cc1` reads 49% (active).
As for `c1ccc2c(c1)CCc1snnc1-2`, the reporter increase is -3.35%.
The result for `COc1ccc(NC(=O)CCNC(=O)Cn2ccc3ccccc3c2=O)c(OC)c1` reads -7.83%; that for `C[C@@H]1CN([C@H](C)CO)C(=O)c2cc(-c3cccc(C#N)c3)cnc2O[C@H]1CN(C)C(=O)C1CCC1`, -9.7%; that for `COc1ccc(/C=N/OCc2ccccc2C#N)c(OC)c1`, 82.2% (active).
Regarding `CCS(=O)(=O)n1nc(-c2ccccc2)nc1SCc1ccccc1`, the reporter increase is 45.9% (active).
On to `CCc1ccc(NC(=O)C(=O)NNC(=O)c2cccs2)cc1`, for which the reporter increase was 12.8%.
In the case of `Cn1c(COc2ccc(Cl)cc2)nc2ccccc2c1=O`, the reporter increase is 12.6%.
The result for `COCCNC(=O)C[C@H]1CC[C@H]2[C@H](COc3ccc(NC(=O)C4CCOCC4)cc3C(=O)N2C)O1` reads 2.05%; that for `COc1ccccc1-c1noc(CSc2nc(C)cc(=O)[nH]2)n1`, -5.13%; that for `COc1ccc(C(=O)Nc2nncs2)c(OC)c1`, 72.1% (active).
The result for `Cc1ccc(C)c(NC(=O)c2ccc(OC(=O)c3ccco3)cc2)c1` reads 5.84%.
The result for `Cc1ccc(NC(=O)Cn2nnc(C(=O)NCc3ccco3)c2N)c(C)c1` reads 3.66%; that for `O=C(NCc1cccnc1)C(=O)Nc1nc(-c2ccccc2)cs1`, 38.2%.
`COC(=O)c1ccc(CNC(=O)c2ccc(S(=O)(=O)N3CCCCCC3)cc2)cc1`: the reporter increase was 1.32%.
Under `COc1ccccc1-c1cnn2c(N3CCOCC3)cc(C)nc12` stands 57.3% (active); under `CC(C)NC(=O)N(C)C[C@H]1Oc2c(NC(=O)c3ccncc3)cccc2C(=O)N([C@@H](C)CO)C[C@H]1C`, 1.56%; under `CCCNC(=O)[C@H]1[C@H](CO)[C@H]2Cn3c(ccc(C4=CCCC4)c3=O)[C@H]2N1C(=O)CC1CC1`, -1.14%.
Consider `COCC(=O)Nc1ccc2c(c1)C(=O)N(C)C[C@H](OC)[C@@H](C)CN(C(=O)Cc1cccnc1)[C@@H](C)CO2`, for which the reporter increase was -0.572%.
For `O=C(C[C@@H]1CC[C@@H]2[C@H](COC[C@@H](O)CN2Cc2cc(F)cc(F)c2)O1)NCc1cccc(F)c1`, the reporter increase is 4.76%.
Under `COc1cc(NC(=O)c2ccc(-c3csc(C)n3)cc2)c(OC)cc1Cl` stands 23.9%; under `O=C(c1cc(-c2cccs2)on1)N1CCCCC1`, -2.46%; under `O=C(N[C@H]1CC[C@@H](CCNS(=O)(=O)c2cccc(Cl)c2)O[C@@H]1CO)c1ccncc1`, 0.826%.
As to `Cc1ccc(Cc2c(-c3ccco3)nc3ccc(Cl)cn23)cc1`, the reporter increase was -7.76%.
Take `COc1cccc(S(=O)(=O)N(C)C[C@@H]2Oc3cc(C4=CCCCC4)ccc3S(=O)(=O)N([C@H](C)CO)C[C@H]2C)c1`: the reporter increase is -4.77%.
With `CCC(=O)Nc1ccc(C(=O)Nc2cc(C)on2)cc1`, the reporter increase is 15.4%.
With `CCOc1c2ccc(C(=O)NCc3ccc4c(c3)OCO4)cc2nn1C`, the reporter increase is -7.4%.
The result for `Clc1cccc(Cl)c1Cn1nnc(-c2cccs2)n1` reads 69.1% (active); that for `O=C(N/N=C\c1cccc(Br)c1)c1ccccc1-n1cccc1`, 3.44%; that for `O=C(NCCC1=CCCCC1)c1ccc(-n2cncn2)cc1`, 42.2% (active).
The result for `COc1ccc(Cl)cc1NC(=O)CN(C)CC(=O)Nc1ccc2c(c1)OCO2` reads 0.413%; that for `CN1CCN(C(=O)C[C@@H]2CC[C@@H]3[C@H](COC[C@@H](O)CN3Cc3cccc(F)c3)O2)CC1`, 0.727%; that for `COc1ccc(-n2nc(C(=O)NCC(=O)N3CCC(C(N)=O)CC3)c3ccccc3c2=O)cc1OC`, -4.41%.
The result for `COc1cccc(-c2cnc3c(c2)C(=O)N([C@@H](C)CO)C[C@@H](C)[C@H](CN(C)C(=O)CN(C)C)O3)c1` reads 4.59%.
For `CCCOC1CCCN(C(=O)c2cc(COc3cncc(Cl)c3)on2)C1` (configuration not stated), the reporter increase is 66.1% (active).
As to `CCc1ccc(NC(=O)N2CCc3ccccc3C2)cc1`, the reporter increase was 60.4% (active).
With `C[C@@H]1CN([C@H](C)CO)C(=O)c2cc(C#CC3CC3)cnc2O[C@H]1CN(C)C(=O)CC1CC1`, the reporter increase is 3.96%.
As for `CO[C@H]1CN(C)C(=O)c2cc(NS(=O)(=O)CC(F)(F)F)ccc2OC[C@@H](C)N(Cc2nccs2)C[C@@H]1C`, the reporter increase was -3.43%.
The result for `CCc1cccc(C)c1NC(=O)COC(=O)CC1CCCC1` reads 2.51%.
In the case of `COc1ccc(-c2nnc(SC(=O)N3c4ccccc4Sc4ccccc43)o2)cc1`, the reporter increase was 2.78%.
The result for `COc1ccc(/C=N/NC(=O)C2CC2)c(OC)c1OC` reads -5.72%.
